Measured values published in PubChem BioAssay (NCATS).
Values joined by “and” are separate entries in the source; they are usually repeats but may differ in a detail not shown here. Equal values may be shown once. A number with no mark means an inactive call. Records with an inconclusive call do not appear. A call without a number means that no potency is given here. Active and inactive are the calls of the source. Unless noted, calls come from the whole dose curve; as a rule, active = well fitted curve in the direction sought with a large enough effect; inconclusive = small, poorly fitted or top-dose-only effect, or another doubt; inactive = no such curve, though single readings can be large; an effect the other way counts as inactive or inconclusive.

Columns and labels:
[1] = Confirmation and Secondary Assay for Modulators of Hemoglobin Beta Chain Splicing at IVS2 654 locus (AID 910);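 note: HeLa cells stably carrying EGFP split by mutant beta-globin IVS2-654 intron; per-well total GFP intensity by laser scanning cytometry after 2-day treatment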
Method in brief: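 Readout: per-well total peak green fluorescence (488 nm ex, 500–520 nm em) from objects 5–250 µm, reflecting correct splicing of an EGFP-654 reporter. Compounds were applied for 2 days at 37 °C to overnight-plated HeLa EGFP-654 cells; controls were DMSO and 500 nM IVS2-654 PNA.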

[2] = Confirmation and Secondary Assay for Modulators of Hemoglobin Beta Chain Splicing at IVS2 705 locus (AID 930);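 note: HeLa cells stably expressing the EGFP-705 splicing reporter; GFP fluorescence per well restored by corrected splicing of the IVS2-705 intron in EGFP; series mostly up to about 46 µM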
Method in brief: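 Per-well GFP, captured at 1 x 8 µm resolution with 488 nm excitation, served as the read-out for HeLa EGFP-705 cells incubated 2 days with test compound versus DMSO.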

[3] = Cell Viability - LYMP2-001 (AID 921); note: nearly all actives have a fitted effect of over 70% in size; note: potency is the fitted concentration of half-maximal effect
Method in brief: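 Human lymphoblastoid LYMP2-001 cells, 2500 per well, in complete medium, treated 24 h at 37 C. Viability from cellular ATP by CellTiter-Glo luminescence; AC50 from Hill-equation fits of qHTS concentration-response.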

[4] = molecular target: Cytochrome P450 2C19 (Homo sapiens) (UniProt P33261); test: qHTS Assay for Inhibitors and Substrates of Cytochrome P450 2C19 (AID 899); note: nearly all actives have a fitted effect of over 60% in size; note: potency is the fitted concentration of half-maximal effect
Method in brief: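 5nM enzyme + 10uM Luciferin-H EGE (=KM), 50mM KPO4; cpd pin-transferred, 10 min 37C; NADPH regen, 60 min 37C; stopped w/ luciferin detection reagent, 20 min; luminescence. Normalized to 57uM ketoconazole (AC100).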

[5] = qHTS Assay for Identification of Small Molecule Agonists for Hypoxia Response Element Signaling Pathway (AID 914; active = well fitted activation curve with a large enough effect in the signal ratio, with a control signal flat, not every such curve was filed as active; the % refers to the signal ratio); conditions: ME-180 (cervical carcinoma) HRE-bla reporter, beta-lactamase ratio, CoCl2, 17 h; hits give high values
Method in brief: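 In Opti-MEM containing 0.5% dialyzed FBS and 10 mM HEPES, ME-180 HRE-bla cells received a compound titration and EC50 CoCl2. They were incubated 17 hours, then CCF4-loaded 2.5 hours at room temperature before ratio reading.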

[6] = molecular target: Muscarinic acetylcholine receptor M1 (Rattus norvegicus) (UniProt P08482); test: qHTS Assay for Antagonists of Acetylcholine Muscarinic M1 Receptor: Measurement of IP-One Response (AID 944); note: nearly all actives have a fitted effect of over 75% in size; note: potency is the fitted concentration of half-maximal effect
Method in brief: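 CHO cells stably expressing rat M1, pretreated 10 min with compound, then stimulated 30 min with carbachol at EC80 (200 nM) in LiCl-containing buffer pH 7.4; IP1 accumulation read by HTRF competition (665/620 nm).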

[7] = molecular target: Pyruvate kinase (Leishmania mexicana) (UniProt Q27686); test: qHTS Validation Assay for Inhibitors of Leishmania Mexicana Pyruvate Kinase (AID 945); note: potency is the fitted concentration of half-maximal effect
Method in brief: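 An endpoint luciferase assay: 0.2 nM LmPYK E451W turns over 0.5 mM PEP with 0.1 mM ADP for 1 h at room temperature, pH 7.2, before PKLight addition. Values are normalized to DMSO-only wells.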

[8] = qHTS Assay for Identification of Small Molecule Antagonists for Thrombopoietin (TPO) Signaling Pathway (AID 918); conditions: TPO-dependent cell signaling reporter, antagonist mode; note: potency is the fitted concentration of half-maximal effect; nearly all actives have a fitted effect of over 60% in size
Method in brief: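 Murine Ba/F3 cells expressing human TPO receptor and a Glycoprotein IIb promoter-luciferase reporter, IL-3-starved overnight, treated with compound plus TPO at EC50 (26 pM final). After 24 h at 37 C, luminescence read to detect inhibitors.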

[9] = qHTS Assay for Identification of Small Molecule Agonists for Thrombopoietin (TPO) Signaling Pathway (AID 917); note: potency is the fitted concentration of half-maximal effect
Method in brief: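 Murine Ba/F3 cells expressing human TPO receptor and GPIIb-promoter luciferase, IL-3-starved overnight, given compound plus TPO at 26 pM (EC50). After 24 h at 37 C, 5% CO2, luminescence read.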

[10] = MultiTox-Fluor Cytotoxicity Assay - LYMP1-001 - Dead Cells (AID 946);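 note: cells exposed to compound for 16 h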
Method in brief: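 AC50 from Hill fit of concentration-response; data normalized to DMSO (basal) and 15 uM tetraoctylammonium bromide (100%). LYMP1-001 lymphoblastoid cells, 2500/well, 16 hr compound at 37 C; dead-cell protease fluorescence, Ex/Em 485/520.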

Sequence of Cytochrome P450 2C19 (Homo sapiens) (P33261 whole entry, looked up): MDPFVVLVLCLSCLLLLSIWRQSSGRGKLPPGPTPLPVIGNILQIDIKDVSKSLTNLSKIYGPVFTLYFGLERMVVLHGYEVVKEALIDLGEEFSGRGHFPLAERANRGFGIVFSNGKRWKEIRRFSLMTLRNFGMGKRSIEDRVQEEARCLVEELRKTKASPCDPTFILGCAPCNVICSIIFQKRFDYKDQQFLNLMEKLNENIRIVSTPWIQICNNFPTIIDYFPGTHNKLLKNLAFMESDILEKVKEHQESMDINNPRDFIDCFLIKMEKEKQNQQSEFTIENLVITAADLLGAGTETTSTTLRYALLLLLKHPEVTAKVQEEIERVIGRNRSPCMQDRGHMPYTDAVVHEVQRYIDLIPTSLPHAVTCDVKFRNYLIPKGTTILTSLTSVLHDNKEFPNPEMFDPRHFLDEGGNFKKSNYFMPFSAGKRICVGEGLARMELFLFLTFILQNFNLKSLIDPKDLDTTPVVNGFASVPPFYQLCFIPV
Sequence of Muscarinic acetylcholine receptor M1 (Rattus norvegicus) (P08482 whole entry, looked up): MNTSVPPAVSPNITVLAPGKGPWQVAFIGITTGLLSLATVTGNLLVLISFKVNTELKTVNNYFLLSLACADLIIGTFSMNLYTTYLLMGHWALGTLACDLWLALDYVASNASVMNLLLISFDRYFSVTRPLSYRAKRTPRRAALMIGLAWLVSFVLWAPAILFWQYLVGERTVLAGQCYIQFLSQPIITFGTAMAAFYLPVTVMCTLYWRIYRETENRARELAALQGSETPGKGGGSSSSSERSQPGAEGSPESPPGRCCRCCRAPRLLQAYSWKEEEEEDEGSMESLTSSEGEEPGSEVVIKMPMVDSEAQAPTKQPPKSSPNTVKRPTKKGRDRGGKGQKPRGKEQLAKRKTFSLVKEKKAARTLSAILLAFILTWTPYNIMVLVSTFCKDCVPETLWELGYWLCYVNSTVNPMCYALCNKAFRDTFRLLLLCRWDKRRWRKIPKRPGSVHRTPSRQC
Sequence of Pyruvate kinase (Leishmania mexicana) (Q27686 2-499 E452W): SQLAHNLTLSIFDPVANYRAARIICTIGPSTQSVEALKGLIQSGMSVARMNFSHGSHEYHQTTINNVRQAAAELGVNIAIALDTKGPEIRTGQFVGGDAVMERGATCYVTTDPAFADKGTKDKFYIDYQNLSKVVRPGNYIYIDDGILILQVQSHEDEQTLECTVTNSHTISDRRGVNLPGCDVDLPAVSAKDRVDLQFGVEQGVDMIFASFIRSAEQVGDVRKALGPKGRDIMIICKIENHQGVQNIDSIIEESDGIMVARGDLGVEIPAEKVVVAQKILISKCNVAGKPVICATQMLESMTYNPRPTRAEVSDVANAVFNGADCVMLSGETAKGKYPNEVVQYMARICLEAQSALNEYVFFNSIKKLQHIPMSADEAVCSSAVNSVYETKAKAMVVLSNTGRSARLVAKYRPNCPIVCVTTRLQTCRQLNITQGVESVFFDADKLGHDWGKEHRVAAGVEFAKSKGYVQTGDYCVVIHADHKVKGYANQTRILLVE

## C[CH2][Hg][S]c1ccccc1C(=O)O
[1]
  outcome: inactive
[2]
  outcome: inactive

## C=CCC1(C(C)CCC)C(=O)N=C(S)NC1=O (centres undefined)
[1]
  outcome: inactive
[2]
  outcome: inactive

## COc1ccc(OC)c(C(O)C(C)N)c1 (centres undefined)
[1]
  outcome: inactive
[2]
  outcome: inactive

## CC(N)Cc1ccc(O)cc1 (centres undefined)
[1]
  outcome: inactive
[2]
  outcome: inactive

## NC(Cc1ccc(N(CCCl)CCCl)cc1)C(=O)O (centres undefined)
[1]
  outcome: inactive
[2]
  outcome: inactive

## [Cl-].[Cl-].[Hg+2]
[1]
  outcome: inactive
[3]
  Potency: 0.794 µM (active)
[2]
  outcome: inactive

## O=[N+]([O-])c1ccc2nc(N3CCNCC3)ccc2c1
[4]
  Potency: inactive
[5]
  activation: -10.4%
[6]
  Potency: inactive
[7]
  Potency: inactive

## Cc1c2ccncc2c(C)c2c1[nH]c1ccccc12
[4]
  Potency: 6.31 µM (active) and 3.16 µM (active)
[8]
  Potency: 10 µM (active)
[6]
  Potency: 25.1 µM (active)
[7]
  Potency: inactive

## O=C1C=CC(=O)C=C1
[4]
  Potency: inactive
[9]
  Potency: inactive
[6]
  Potency: inactive
[7]
  Potency: inactive
[10]
  Potency: inactive

## O=[N+]([O-])c1cc(O)c(O)c([N+](=O)[O-])c1
[4]
  Potency: inactive
[1]
  outcome: inactive
[9]
  Potency: inactive
[2]
  outcome: inactive
[6]
  Potency: inactive
[7]
  Potency: inactive

## NCCCP(=O)(O)O
[5]
  activation: -8.81%
[9]
  Potency: inactive
[7]
  Potency: inactive

## COc1ccc2[nH]cc(CCN)c2c1
[1]
  outcome: inactive
[9]
  Potency: inactive
[2]
  outcome: inactive
[6]
  Potency: inactive
[7]
  Potency: inactive

## O=c1ccc2[nH]cc(C3=CCNCC3)c2[nH]1
[4]
  Potency: 0.126 µM (active)

## Cc1[nH]c2ccc(O)cc2c1CCN
[4]
  Potency: 7.94 µM (active)
[9]
  Potency: inactive
[6]
  Potency: inactive
[7]
  Potency: inactive

## CN(N=O)c1ccc(O)c(O)c1
[4]
  Potency: inactive
[9]
  Potency: inactive
[6]
  Potency: inactive
[7]
  Potency: inactive

## [N-]=[N+]=CC(=O)OCC(N)C(=O)O (centres undefined)
[1]
  outcome: inactive
[2]
  outcome: inactive

## C[N+](C)(C)CCOC(=O)CBr
[5]
  activation: 16.2%
[9]
  Potency: inactive
[6]
  Potency: inactive
[7]
  Potency: inactive

## CCS(=O)(=O)Nc1cccc(C(=C2CCCCC2)c2cnc[nH]2)c1
[4]
  Potency: 0.0079 µM (active)
[9]
  Potency: inactive
[6]
  Potency: inactive
[7]
  Potency: inactive

## O=c1c2ccccc2[se]n1-c1ccccc1
[4]
  Potency: 1.58 µM (active) and 126 nM (active)
[6]
  Potency: inactive
[7]
  Potency: 10 µM (active)

## CCC1(C)CC(=O)NC(=O)C1
[4]
  Potency: inactive

## c1ccc2c(c1)[I+]c1ccccc1-2
[4]
  Potency: 501 nM (active) and 63.1 nM (active)
[8]
  Potency: 0.0398 µM (active)
[6]
  Potency: inactive
[7]
  Potency: inactive

## CCCC(C)C1(CC)C(=O)NC(=O)NC1=O (centres undefined)
[1]
  outcome: inactive
[2]
  outcome: inactive

## Clc1ccc(Cl)cc1
[1]
  outcome: inactive
[2]
  outcome: inactive

## CN1C2CCC1CC(OC(c1ccccc1)c1ccccc1N)C2 (centres undefined)
[1]
  outcome: inactive
[2]
  outcome: inactive

## N#CCCN
[5]
  activation: 19.4%
[9]
  Potency: inactive
[6]
  Potency: inactive
[7]
  Potency: inactive

## CCCn1c(C)c(C(=O)c2ccc3ccccc3c2)c2ccccc21
[4]
  Potency: 7.94 µM (active)
[9]
  Potency: 10 µM (active)
[6]
  Potency: inactive
[7]
  Potency: inactive

## ClC1C(Cl)C(Cl)C(Cl)C(Cl)C1Cl (centres undefined)
[1]
  outcome: inactive
[2]
  outcome: inactive

## COc1ccc2c(c1OC)C(=O)OC2C1c2cc3c(cc2CCN1C)OCO3 (centres undefined)
[1]
  outcome: inactive
[3]
  Potency: inactive
[2]
  outcome: inactive
[10]
  Potency: inactive

## Nc1ccc(CCN2CCN(c3cccc(C(F)(F)F)c3)CC2)cc1
[4]
  Potency: 7.94 µM (active)
[5]
  activation: -27.7%
[7]
  Potency: inactive

## CC(C)(C)c1cc(O)ccc1O
[4]
  activity, negative = inhibition: -31.1% [at 11.4 µM]
[3]
  Potency: 39.8 µM (active)
[10]
  Potency: inactive

## OC1CCCCC1N1CCC(c2ccccc2)CC1 (centres undefined)
[1]
  outcome: inactive
[2]
  outcome: inactive

## O=P(O)(O)C(Cl)(Cl)P(=O)(O)O
[4]
  Potency: inactive
[9]
  Potency: inactive
[6]
  Potency: inactive
[7]
  Potency: inactive

## O=C1CCO1
[1]
  outcome: inactive
[3]
  Potency: inactive
[2]
  outcome: inactive
[10]
  Potency: inactive

## O=S1(=O)N(CCN2CC=C(c3c[nH]c4cc(F)ccc34)CC2)c2cccc3c2N1CCC3
[4]
  Potency: 6.31 µM (active)
[6]
  Potency: 14.1 µM (active)
[7]
  Potency: inactive

## c1ccc2cc(CC3=NCCN3)ccc2c1
[9]
  Potency: inactive
[7]
  Potency: inactive

## NCCc1ccc(S(=O)(=O)F)cc1
[9]
  Potency: inactive
[6]
  Potency: inactive
[7]
  Potency: inactive

## NCCc1c[nH]c2ccc(C(N)=O)cc12
[9]
  Potency: inactive
[6]
  Potency: inactive
[7]
  Potency: inactive

## Clc1cc(I)cc(Cl)c1NC1=NCCN1
[9]
  Potency: inactive
[6]
  Potency: inactive
[7]
  Potency: inactive

## CCCN(CCC)C1Cc2cc(OC)c(OC)cc2C1
[9]
  Potency: inactive
[6]
  Potency: 2.51 µM (active)
[7]
  Potency: inactive

## CCCn1c(=O)c2[nH]c(C3CCCC3)nc2n(CCCOC(=O)c2ccc(S(=O)(=O)F)cc2)c1=O
[9]
  Potency: inactive
[7]
  Potency: inactive

## CN1CCc2cc(O)cc3c2[C@H]1Cc1ccc(O)c(O)c1-3
[8]
  Potency: 10 µM (active)
[7]
  Potency: inactive

## CC(=O)NBr
[9]
  Potency: inactive
[6]
  Potency: inactive
[7]
  Potency: inactive

## NNC(=O)c1ccc(O)cc1
[9]
  Potency: inactive
[7]
  Potency: inactive
